Hits are enriched below; roughly 2.7% of the tested compounds scored in any of these assays.
gsp ag = qHTS for Agonist of gsp, the Etiologic Mutation Responsible for Fibrous Dysplasia/McCune-Albright Syndrome: qHTS | Potency, µM (highest dose often 76.9 µM), inactives show at the highest dose activation (cAMP increase), hits mostly activators | 340,000 compounds, 0.13% hits | gsp mutant cells, cAMP HTRF, 30 min; active means well fitted activation curve with a large enough effect; inconclusive means small, poorly fitted or top-dose-only effect, or another doubt; inactive means no such curve, though single readings can be large or run the other way; cell line not stated here;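 further: phosphodiesterase inhibitor Ro 20-1724 added with compounds to block cAMP breakdown; potency means the concentration at half of the fitted maximal effect; nearly all actives have a fitted effect of over 60% in size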
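Cells stably selected in G418 were plated at 2000/well, grown 16-24 hr, then given compounds in DMSO with the PDE inhibitor […] (300 uM solution added) for 30 min at 37C; cAMP was read by HTRF.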
gsp antagonist = qHTS for Antagonists of gsp, the Etiologic Mutation Responsible for Fibrous Dysplasia/McCune-Albright Syndrome: qHTS | 340,000 compounds, 0.4% hits | gsp-mutant cells, cAMP HTRF, 30 min | Potency, µM (highest dose often 76.9 µM), without a hit: top-dose activity change, negative = inhibition, usual class: inhibitors | AID 624288, 2012; calls by dose curve; cell line not stated here;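 further: intracellular cAMP measured with PDE inhibitor Ro 20-1724 present during compound exposure; potency means the concentration at half of the fitted maximal effect; on the % scale 0 is the no-effect control and ±100 the full control effect; nearly all actives have a fitted effect of over 65% in size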
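G418-selected cells were plated in DMEM/10% FBS for 16-24 h at 37C, then treated with compounds plus the PDE inhibitor […] (300 uM solution added) for 30 min at 37C. Intracellular cAMP was measured by HTRF after 30 min lysis at room temperature.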
RXFP1 agonist = qHTS Assay for Agonists of the Relaxin Receptor RXFP1 | AID 2676, 2010 | Potency, µM (titrated, usually from 57.5 µM), for inactives: at the top dose activation, actives largely listed as activators | 370,000 compounds, 0.3% hits | HEK293T-RXFP1 cAMP TR-FRET, 30 min; response scale: percent of porcine relaxin response, buffer zero | Relaxin receptor 1 (Homo sapiens), Q9HBX9; active means well fitted activation curve with a large enough effect; inconclusive means small, poorly fitted or top-dose-only effect; further: potency means the concentration at half of the fitted maximal effect; on the % scale 0 is the no-effect control and ±100 the full control effect; nearly all actives have a fitted effect of over 60% in size
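Agonist response is measured as cAMP accumulation in an RXFP1-transfected HEK293T line under PDE4 inhibition. Values are scaled between buffer-only and 29 nM porcine relaxin, and EC50s come from standard Hill equation fits.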
RXFP1 antag = qHTS Assay for Antagonists of the Relaxin Receptor RXFP1; activity change, negative = inhibition, % at 57.5 µM; HEK293-RXFP1, relaxin-stimulated cAMP HTRF, 30 min; active compounds read low; Relaxin receptor 1 (Homo sapiens), Q9HBX9; 350,000 compounds, 0.59% hits;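 active means activity change of -60% or lower, but not beyond a set lower limit; inconclusive means change between -60% and -40%, or beyond the set limit; inactive means change above -40%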; further: on the % scale 0 is the no-effect control and ±100 the full control effect
ClpP mod = qHTS Assay for Activators of ClpP; Potency, µM (top dose mostly 57.5 µM), without a hit: at the highest dose activity change, negative = active; 340,000 compounds, 1.9% hits; AID 651965, 2013; purified B. subtilis ClpP, FRET peptide cleavage, 20 min; ATP-dependent Clp protease proteolytic subunit (Bacillus subtilis (strain 168)), P80244; active means well fitted falling curve with a large enough effect; inconclusive means small, poorly fitted or top-dose-only effect; inactive means no such curve, though single readings can be large or run the other way; further: potency means the concentration at half of the fitted maximal effect; the source files actives as falling curves though it sought activators and does not explain the sign; nearly all actives have a fitted effect of over 65% in size
Target sequence (P80244 whole entry, looked up): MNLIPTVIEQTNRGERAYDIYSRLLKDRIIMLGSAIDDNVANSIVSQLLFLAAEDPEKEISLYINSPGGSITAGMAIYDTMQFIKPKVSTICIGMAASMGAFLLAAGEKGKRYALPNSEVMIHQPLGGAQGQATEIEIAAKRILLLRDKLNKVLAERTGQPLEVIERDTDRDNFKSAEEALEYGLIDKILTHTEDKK
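ClpP 10 microg/mL final, pH 8 Tris/KCl buffer with BSA, glycerol, Tween-20; compound pinned in; FRET-FV substrate; RT 20 min; Ex320/Em430; ΔFRET vs ADEP 5.8 microM, DMSO, no enzyme.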
pAkt inh = HTS Assay for Inhibitors of Akt Phophorylation: Primary Screen; Neuro2A IGF-stimulated pAkt S473 HTRF, 20 min; active compounds read low; activity change, % for hits at 50 µM; 360,000 compounds, 0.32% hits; AID 651550, 2012; in the data active means activity change below about -80%; inconclusive means mostly about -51% to -80%; further: on the % scale 0 is the no-effect control and ±100 the full control effect
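Single-point screen (50 µM final compound) in Neuro2A cells stimulated 20 min with 6 nM IGF at 37 deg C. After lysis, Ser473-phosphorylated Akt read by HTRF (ex 330 nm, em 615/665 nm) as the 665/615 ratio.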
* = called active by the depositor; i = inactive; ? = inconclusive; . = no result shown; ! = not confirmed by another sample; [ ] = another dose, or the depositor's remark.

SMILES	gsp ag	gsp antagonist	RXFP1 agonist	RXFP1 antag	ClpP mod	pAkt inh
CCn1nc(C)c(/C=N/NC(=O)c2ccc3c(c2)c(C)c(C)n3Cc2ccccc2)c1C	7.8%[15.4 µM]	9.5%	3.6%	1.3	10µM*	i
CCC(C)(C)n1nnnc1C(c1ccc(OC)c(OC)c1)N1CCN(c2ccccc2)CC1 (stereo not given)	-10.1%	-9.8%	0.4%	1.0	-1.1%	-105.0%*
Cc1ccc(CCNC(=O)c2ccc(CS(=O)(=O)Cc3ccccc3F)o2)cc1	0.3%	-23.3%	-0.3%	9.5	-1.2%	.
CCCCC(=O)NC(c1ccc(Cl)cc1Cl)c1ccc2cccnc2c1O (stereo not given)	9.4%	-11.3%	-1.8%	-37.3	.	i
CN(C)c1ccc(C=O)c(Cl)c1	.	.	.	.	-4.2%	.
O=C(c1ccc2c(c1)CCN2S(=O)(=O)c1ccc(Cl)cc1)N1CCN(c2ccc(F)cc2)CC1	.	.	-1.3%	-5.2	-0.8%	.
O=c1c2ccccc2nc(COc2ccccc2)n1/N=C/c1c[nH]c2ccccc12	4.5%	-6.2%	0.1%	.	59.2%	i
Cc1[nH]c2ccccc2c1C(=O)COC(=O)c1ccccc1O	-3.9%[15.4 µM]	?	.	-19.8	3.55µM*	i
O=C(Nc1ccc(O)c(-c2nc3ccccc3s2)c1)c1cccs1	10.2%[15.4 µM]	-25.7%	7.6%	22.3	28.2µM*	i
O=C(Nc1ccc(-n2nncc2-c2ccccc2)cc1)c1ccccc1	.	.	.	.	3.3%	.
O=S(=O)(c1ccccc1)c1cnn2c(C(F)(F)F)cc(-c3ccccc3)nc12	8.8%	1.3%	-2.5%	-1.5	?	-89.7%*
O=c1oc(-c2cccs2)nc2ccc(Br)cc12	-40.5%	?	2.4%	-3.6	28.2µM*	i
CNc1ccccc1C(=O)OCC(=O)N(CCOC)c1c(N)n(CC(C)C)c(=O)[nH]c1=O	-14.9%	9.1%	1.8%	0.1	22.4µM*	i
CC(C)(C)c1ccc(-c2nc(SCC(=O)Nc3ccccc3F)n3[nH]c(=O)cc3n2)cc1	.	.	2.5%	-63.8*	-11.8%	.
O=C(NCc1ccco1)Nc1ccccc1Cl	-6.0%	11.3%	1.4%	-8.1	1.0%	i
COc1ccccc1-c1nnc(N)s1	-0.5%	3.0%	2.5%	-11.6	.	i
Cc1ccc(S(=O)(=O)N2CCN(c3nc(C)c4c(c3C#N)CC(C)(C)OC4)CC2)cc1	-8.2%	4.9%	-0.6%	-18.6	28.2µM*	i
CN(C)c1c(Cl)cc(/C=C/c2ccnc3ccccc23)cc1Br	.	.	.	.	-0.6%	.
Cc1cccc(NC(=O)c2ccccc2Br)n1	-48.1%	2.0%	1.6%	.	-1.6%	i
COc1cc(N(C)C)c(OC)cc1/C=C/c1ccnc2ccccc12	.	.	.	.	-0.3%	.
CC(O)[C@H]1CNCCN1CC1(c2ccccc2)CC1 (stereo not given in full)	?	12.1%	1.8%	.	0.5%	i
Cc1ccc2nc(-c3ccsc3)c(Nc3ccccc3C)n2c1	.	.	6.1%	-21.7	3.6%	.
COc1cc(C2Nc3ccc4ncccc4c3C3=C2C(=O)CC(C)(C)C3)cc(OC)c1O (stereo not given)	?	-3.4%	5.3%	-1.5	-2.3%	i
CCC(=O)Nc1cc(SCCO)cc([N+](=O)[O-])c1	2.3%	-0.7%	1.1%	-7.9	-2.9%	-87.6%*
CCOC(=O)C1CCN(C(=O)Nc2ccc3nccnc3c2)CC1	9.1%	5.2%	-0.5%	0.4	31.6µM*	i
SMILES	gsp ag	gsp antagonist	RXFP1 agonist	RXFP1 antag	ClpP mod	pAkt inh
COc1ccc(C2Nc3ccccc3C(=O)N2Cc2ccco2)cc1COc1ccc(NC(C)=O)cc1 (stereo not given)	-1.6%	-11.7%	-0.4%	-6.7	31.6µM*!	i
O=C(CSc1nc(-c2ccco2)nc2cc(=O)[nH]n12)Nc1ccccc1F	.	.	-0.1%	-9.0	-1.2%	.
O=C(c1ccccc1)C(CN1CCCCC1)c1ccccc1 (stereo not given)	4.8%	-4.9%	.	-82.0*	.	i
Cc1ccc2nc(-c3cccc(Br)c3)c(Cc3ccccc3)n2c1	.	.	.	.	?	i
COc1cc2c(NC3CCN(C)CC3)nc(N3CCCN(C)CC3)nc2cc1OCCCN1CCCC1	.	.	.	.	4.4%	.
CNc1nc(NCc2ccccc2)c2ccccc2n1	0.3%	12.7%	0.4%	-10.1	.	i
CCOC(=O)N1CCc2cc(OC)c(OC)c3c2c1cc1cc(OC)c(OC)cc13	-9.0%	-7.8%	.	-2.8	28.2µM*	i
COc1ccc(C2CC(c3cccs3)=NN2C(=O)CSc2nc3ccccc3s2)cc1 (stereo not given)	?	-3.6%	1.0%	23.9	?	i
Cc1ccccc1OCCSc1nc2ccc(NC(=O)c3cccs3)cc2s1	.	.	-0.3%	.	14.1µM*	.
O=C(OCC(=O)N1N=C(c2ccc(Cl)cc2)CC1c1ccco1)c1ccccc1O (stereo not given)	-2.4%	0.2%	-1.3%	-12.2	35.5µM*	i
Cc1ccccc1CS(=O)(=O)Cc1ccc(C(=O)NCCc2ccc(Cl)cc2)o1	.	.	5.9%	-96.2*	0.6%	.
Cc1cccc(OCC(=O)Nc2ccc(OCc3cc(=O)n4cc(C)ccc4n3)cc2)c1	.	.	6.3%	-7.1	-19.6%	.
CCOc1ccc(NC(=O)CCNC(=O)Cn2ccc3ccccc3c2=O)cc1	8.5%[15.4 µM]	-3.9%	1.3%	2.9	31.6µM*	i
COc1cc(C(=O)Nc2cccc(-c3nc4cc(C)ccc4o3)c2C)cc(OC)c1OC	-14.9%	10.9%	6.6%	-14.2	-17.6%	-104.9%*
CC(C)Cn1c(N)c(C(=O)COC(=O)c2cc(-c3ccccc3)nc3ccccc23)c(=O)n(C)c1=O	-4.6%	7.8%	0.3%	.	-6.3%	i
CSC1=NSC2=NC(=O)/C(=C\c3cccs3)C(=N)N12	3.1%	35.5µM*	1.7%	-2.6	1.6%	i
O=C1CCSC2(C(=O)N(Cc3ccc(F)cc3)c3ccccc32)N1c1ccc(Cl)cc1 (stereo not given)	.	.	0.5%	-79.5*	0.5%	.
Cc1cc2c(s1)c1cnn(CC(=O)N3CCOCC3)c(=O)c1n2C	.	.	.	.	4.2%	.
Cc1cccc(NC(=O)Cn2c(/C=C/c3ccccc3)nc3ccccc32)c1	26.5%	2.4%	3.5%	19.9	31.6µM*	i
